A number with no mark means an inactive call. Results filed as inconclusive are left out. Calls of active or inactive are those of the source. Unless noted, calls come from the whole dose curve; as a rule, active = well fitted curve in the direction sought with a large enough effect in the repeat runs; inconclusive = weak or mixed curves; inactive = no such curve, though single readings can be large; an effect the other way counts as inactive or inconclusive.

The nature of experiment [1]: qHTS assay to identify small molecule antagonists of the androgen receptor (AR) signaling pathway using the MDA cell line in the presence of 0.5 nM R1881 - cell viability counter screen (AID 1259242). Note: nearly all actives have a fitted effect of over 45% in size. The gist of the method:
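Viability of MDA-kb2 cells was multiplexed with the luciferase AR readout; after 16 hr with compounds and R1881 at 0.5 nM final, CellTiter-Fluor fluorescence was recorded.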
In general terms: qHTS replaces the single test concentration by a dilution series.

Experiment [2] has as its target Estrogen receptor (Homo sapiens) (UniProt P03372). In words: qHTS assay to identify small molecule antagonists of the estrogen receptor alpha (ER-alpha) signaling pathway using the BG1 cell line in the presence of 0.1 nM 17-beta-estradiol (AID 1259244). Note: nearly all actives have a fitted effect of over 50% in size. A digest of the protocol:
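Estradiol at 0.1 nM (final) stimulates the endogenous ER-alpha of VM7Luc4E2 cells carrying an ERE-driven luciferase; compounds are co-incubated 22 h at 37C and luciferase output quantified by luminescence.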

A short description of experiment [3]: qHTS assay to identify small molecule HDAC inhibitors (AID 1259364). Note: potency is the fitted concentration of half-maximal effect.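 Note: wild-type HCT-116 cells with endogenous class I/II HDAC activity; nearly all actives have a fitted effect of over 45% in size.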 The gist of the method: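 Read-out: luminescence of HDAC-Glo I/II reagent, 30 min RT, reflecting class I/II deacetylase activity in whole HCT-116 cells pre-exposed 2 h to DMSO-dissolved compounds.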
The nature of experiment [4]: qHTS assay to identify small molecule HDAC inhibitors - cell viability counter screen (AID 1259365). Note: series mostly up to about 92 µM; nearly all actives have a fitted effect of over 50% in size. The gist of the method: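 HCT-116 (wild type), 1,500 cells/well, overnight 37C/5% CO2; compound in DMSO 2hr; CellTiter-Glo 30min RT; luminescence read.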
Experiment [5] can be described thus: qHTS assay to identify small molecule agonists of the sonic hedgehog signaling (Shh) pathway - cell viability counter screen (AID 1259366). Note: nearly all actives have a fitted effect of over 50% in size. Note: potency is the fitted concentration of half-maximal effect. A digest of the protocol: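 CellTiter-Fluor fluorescence read-out, 1 hr at 37C, added after 23hr compound exposure. Cells: 3T3 Gli1-Luc, an NIH/3T3 clone with stably integrated Gli1-Luc reporter, plated 4hr before compound.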

The nature of experiment [6]: qHTS assay to identify small molecule antagonists of the sonic hedgehog signaling (Shh) pathway - cell viability counter screen (AID 1259367). Note: nearly all actives have a fitted effect of over 55% in size. A digest of the protocol:
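After a 4 hr settling period, 3T3 Gli1-Luc cells were treated with DMSO-dissolved chemicals and conditioned medium, kept 24 hr at 37C in 5% CO2, and assayed for viability by CellTiter-Fluor fluorescence following 1 hr reagent incubation.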

Experiment [7] can be described thus: qHTS assay to identify small molecule agonists of the sonic hedgehog signaling (Shh) pathway (AID 1259368; calls by dose curve;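 note: NIH/3T3-derived 3T3Gli1-Luc cells carrying a stable Gli1-driven firefly luciferase reporter; series mostly up to about 92 µM; nearly all actives have a fitted effect of over 15% in size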). The gist of the method: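 A Gli1 transcriptional response element controlled firefly luciferase in 3T3Gli1-Luc cells. Compounds and a positive control were added 4 hr after plating, and cells were incubated a further 24 hr at 37 C before luminescence detection.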

For experiment [8], the target named is Estrogen receptor beta (Homo sapiens) (UniProt Q92731). In words: qHTS assay to identify small molecule agonists of the estrogen receptor beta (ER-beta) signaling pathway (AID 1259377; active = well fitted activation curve with a large enough effect in the signal ratio in the repeat runs, not every such curve was filed as active; the % refers to the signal ratio). A digest of the protocol: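 Beta-lactamase reporter readout: fluorescence of LiveBLAzer B/G FRET substrate after 2 h at room temperature, following 16 h compound treatment of ER-beta-UAS-bla HEK293T cells at 37C in 2% charcoal-stripped FBS medium.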

Experiment [9] has the same target. In words: qHTS assay to identify small molecule antagonists of the estrogen receptor beta (ER-beta) signaling pathway (AID 1259378; active = well fitted inhibition curve with a large enough effect in the signal ratio in the repeat runs, not every such curve was filed as active; the % refers to the signal ratio). A digest of the protocol:
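ER-beta-UAS-bla HEK293T (GripTite) cells in 2% charcoal-stripped FBS medium were preincubated 6 hr at 37C, dosed with compound, then stimulated with 1 nM E2 (final) for 16 hr; beta-lactamase reporter read by B/G FRET fluorescence after 2 hr substrate loading.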

Experiment [10] is described as follows: qHTS assay to identify small molecule agonists of the androgen receptor (AR) signaling pathway in the presence of an antagonist - cell viability counter screen (AID 1259379).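 Note: MDA-kb2 human breast cancer cells carrying an MMTV luciferase reporter; series mostly up to about 92 µM; nearly all actives have a fitted effect of over 25% in size.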 The gist of the method:
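Seed MDA-kb2 at 3,000 cells/well; incubate 5 hr, 37C, 0% CO2. Add nilutamide to 3.0uM final, then pin compounds at 15 concentrations. Incubate 16 hr. Add CellTiter-Fluor at 15 hr, read fluorescence after 1 hr.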

Experiment [11] can be described thus: qHTS assay to identify small molecule agonists of the estrogen receptor beta (ER-beta) signaling pathway - cell viability counter screen (AID 1259380). Note: nearly all actives have a fitted effect of over 30% in size. The gist of the method:
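CellTiter-Glo read, 30 min RT, same wells as bla assay; cells ER-beta-UAS-bla HEK293T; 16 hr compound, 37C; medium 2% charcoal-stripped FBS.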

Experiment [12] in a line: qHTS assay to identify small molecule antagonists of the estrogen receptor beta (ER-beta) signaling pathway - cell viability counter screen (AID 1259382). Note: series mostly up to about 92 µM; nearly all actives have a fitted effect of over 55% in size. A digest of the protocol: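 In this multiplexed counter screen, cells were seeded at 2,000 per well in medium with 2% charcoal-stripped FBS and incubated 6 hr before compound and 1nM final E2 were added. Sixteen hours later, ATP-based luminescence reported viability.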

Experiment [13] addresses Estrogen receptor (Homo sapiens) (UniProt P03372). In words: qHTS assay to identify small molecule agonists of the estrogen receptor alpha (ER-alpha) signaling pathway in the presence of an antagonist (AID 1259383; calls by dose curve; note: nearly all actives have a fitted effect of over 15% in size; note: potency is the fitted concentration of half-maximal effect; for activation: top concentration of the series differs between compounds). The gist of the method:
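Stably transfected VM7Luc4E2 reporter cells, kept 5 days in charcoal-stripped serum, received ICI-182,780 at 10.0nM final before compound addition. Following 22hr incubation at 37C and 5% CO2, luciferase signal was read by luminescence.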

Experiment [14] can be described thus: qHTS assay to identify small molecule agonists or antagonists of the thyroid stimulating hormone receptor (TSHR) signaling pathway - wild type cell line counter screen (AID 1259384; calls by dose curve). A digest of the protocol: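 Wild-type HEK293 cells were plated 18 h at 37 C/5% CO2, pin-dosed with compound plus Ro20-1724 medium, held 30 min at room temperature, then given cAMP-d2 and anti-cAMP-cryptate; fluorescence was read after 1 h. Fifteen concentrations, triplicate.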

Experiment [15] in a line: qHTS assay to identify small molecule agonists of the estrogen receptor alpha (ER-alpha) signaling pathway in the presence of an antagonist - cell viability counter screen (AID 1259386).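 Note: series mostly up to about 92 µM; cells exposed to compounds for 22 h at 37 °C before the viability read; nearly all actives have a fitted effect of over 30% in size.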 A digest of the protocol:
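Viability counter screen using VM7Luc4E2 (full-length ER-alpha, four ERE-luciferase). The cells were treated with compounds alongside ICI-182,780 10.0nM for 22hr, and live-cell protease fluorescence was quantified with CellTiter-Fluor.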

Experiment [16] in a line: qHTS assay to identify small molecule antagonists of the sonic hedgehog signaling (Shh) pathway (AID 1259369; calls by dose curve; note: nearly all actives have a fitted effect of over 45% in size; note: potency is the fitted concentration of half-maximal effect). The gist of the method: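 For antagonist detection, the reporter line received test compounds together with conditioned medium, incubated 24hr at 37 C, 5% CO2, then luminescence was recorded following 30min room-temperature luciferase reagent incubation.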
The target of experiment [17] is Thyrotropin receptor (Homo sapiens) (UniProt P16473). In words: qHTS assay to identify small molecule antagonists of the thyroid stimulating hormone receptor (TSHR) signaling pathway (AID 1259385; calls by dose curve; note: nearly all actives have a fitted effect of over 20% in size). The gist of the method: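 TSHR-HEK293 cells were plated and held 18 h at 37C/5% CO2, then given compound plus Ro20-1724 and stimulated with TSH at 1.5 ng/mL final. After 30 min at room temperature, cAMP was detected with cAMP-d2/anti-cAMP-cryptate (1 h) by fluorescence.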
Sequence of Thyrotropin receptor (Homo sapiens) (P16473 whole entry, looked up): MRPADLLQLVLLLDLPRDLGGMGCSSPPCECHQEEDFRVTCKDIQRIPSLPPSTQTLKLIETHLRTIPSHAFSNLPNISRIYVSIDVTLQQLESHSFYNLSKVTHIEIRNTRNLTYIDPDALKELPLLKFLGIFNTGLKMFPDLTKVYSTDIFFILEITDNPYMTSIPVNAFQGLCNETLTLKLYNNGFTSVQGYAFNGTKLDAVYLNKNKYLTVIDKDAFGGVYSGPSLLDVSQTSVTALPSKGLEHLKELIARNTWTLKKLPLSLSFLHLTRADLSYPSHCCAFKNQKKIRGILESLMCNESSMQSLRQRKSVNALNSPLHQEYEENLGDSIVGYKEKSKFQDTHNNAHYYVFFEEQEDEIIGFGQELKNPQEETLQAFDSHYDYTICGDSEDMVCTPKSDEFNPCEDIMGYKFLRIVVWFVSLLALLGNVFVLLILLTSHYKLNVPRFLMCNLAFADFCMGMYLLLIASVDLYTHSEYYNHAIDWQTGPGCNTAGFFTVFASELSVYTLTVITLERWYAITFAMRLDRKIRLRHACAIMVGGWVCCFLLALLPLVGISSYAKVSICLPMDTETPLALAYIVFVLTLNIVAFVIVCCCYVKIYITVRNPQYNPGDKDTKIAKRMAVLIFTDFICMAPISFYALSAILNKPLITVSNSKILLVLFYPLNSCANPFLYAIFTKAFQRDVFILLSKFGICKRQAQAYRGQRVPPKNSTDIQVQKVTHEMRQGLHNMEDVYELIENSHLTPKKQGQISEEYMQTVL

Sequence of Estrogen receptor (Homo sapiens) (P03372 whole entry, looked up): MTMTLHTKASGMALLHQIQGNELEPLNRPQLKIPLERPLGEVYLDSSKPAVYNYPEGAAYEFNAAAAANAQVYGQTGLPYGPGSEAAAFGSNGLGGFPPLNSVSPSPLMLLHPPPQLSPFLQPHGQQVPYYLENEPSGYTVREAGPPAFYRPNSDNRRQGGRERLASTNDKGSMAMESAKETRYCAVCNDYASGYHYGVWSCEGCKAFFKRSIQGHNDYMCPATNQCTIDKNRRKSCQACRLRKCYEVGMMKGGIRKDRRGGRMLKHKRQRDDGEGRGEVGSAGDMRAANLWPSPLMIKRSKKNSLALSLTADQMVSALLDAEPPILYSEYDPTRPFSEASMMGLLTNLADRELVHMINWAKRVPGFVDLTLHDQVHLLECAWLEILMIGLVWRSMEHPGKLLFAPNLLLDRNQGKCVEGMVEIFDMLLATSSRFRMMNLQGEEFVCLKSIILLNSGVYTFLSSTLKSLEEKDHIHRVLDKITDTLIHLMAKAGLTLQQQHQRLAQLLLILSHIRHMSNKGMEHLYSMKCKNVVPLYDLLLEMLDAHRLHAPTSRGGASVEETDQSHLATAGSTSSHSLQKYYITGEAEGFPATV
Sequence of Estrogen receptor beta (Homo sapiens) (Q92731 whole entry, looked up): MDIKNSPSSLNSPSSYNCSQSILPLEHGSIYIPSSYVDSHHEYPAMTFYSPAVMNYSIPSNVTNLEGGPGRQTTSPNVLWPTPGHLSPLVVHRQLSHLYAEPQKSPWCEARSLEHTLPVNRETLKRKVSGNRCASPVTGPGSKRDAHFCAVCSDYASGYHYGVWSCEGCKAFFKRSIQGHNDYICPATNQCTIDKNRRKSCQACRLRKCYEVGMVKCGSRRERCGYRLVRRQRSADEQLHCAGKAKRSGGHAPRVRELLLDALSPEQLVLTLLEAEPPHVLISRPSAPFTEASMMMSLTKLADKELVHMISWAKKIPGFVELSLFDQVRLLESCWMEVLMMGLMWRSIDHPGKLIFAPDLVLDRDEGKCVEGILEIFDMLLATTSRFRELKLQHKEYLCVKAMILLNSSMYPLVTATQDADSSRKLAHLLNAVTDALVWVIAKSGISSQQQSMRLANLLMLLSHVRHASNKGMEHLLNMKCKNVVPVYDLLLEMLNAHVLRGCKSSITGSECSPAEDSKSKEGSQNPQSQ

Regarding `CCCCOC(=O)[C@@H](C)Oc1ccc(Oc2ccc(C#N)cc2F)cc1`, the outcome in experiment [1], in [4], in experiment [7] and in [8] was inactive. Also, the Potency entry in experiment [2], in experiment [3], in [5], in experiment [6], in experiment [9] and in experiment [10] was “inactive” throughout. In addition, the Potency entry in experiment [11], in experiment [12], in [13], in experiment [14] and in experiment [15] was “inactive” each time.

In the case of `CCOc1nc(C(Cl)(Cl)Cl)ns1`, the result in experiment [1], in [4], in experiment [7] and in experiment [8] was inactive. The Potency entry in experiment [2], in experiment [3], in experiment [5], in experiment [16], in [9] and in experiment [10] was “inactive” in each case. Besides, the Potency result in experiment [12], in experiment [13], in experiment [14], in experiment [17] and in experiment [15] was “inactive” each time.

`N#CCBr`: the result in experiment [1], in [4], in [7] and in experiment [8] was inactive. The Potency entry in [2], in experiment [3], in experiment [5], in [6], in [9] and in experiment [10] was “inactive” throughout. For the same compound, the Potency result in experiment [11], in experiment [12], in experiment [13], in [14], in [17] and in [15] was “inactive” each time.

In the case of `ClC(Cl)Br`, the outcome in [1], in experiment [4] and in experiment [7] was inactive. In addition, the Potency entry in experiment [2], in experiment [3], in [5], in experiment [6], in experiment [16] and in experiment [10] was “inactive” in each case. Moreover, the Potency result in [11], in experiment [12], in experiment [13], in experiment [14], in [17] and in experiment [15] was “inactive” each time.

Turning to `Nc1cc(Cl)ccc1O`, the outcome in experiment [1], in experiment [4] and in experiment [7] was inactive. The Potency entry in experiment [2], in experiment [3], in experiment [10], in experiment [12], in experiment [13] and in experiment [14] was “inactive” throughout. Also, in experiment [17], the Potency entry was “inactive”. The figures for the Potency in [5] and in [16] were 59.1 µM (active) and 1.67 µM (active), respectively.

For `[Cl][Sn]([Cl])([Cl])[Cl]`, the result in experiment [1], in experiment [4] and in experiment [7] was inactive. Besides, the Potency entry in experiment [2], in [3], in experiment [5], in experiment [16], in experiment [10] and in [11] was “inactive” each time. For the same compound, the Potency entry in [12], in experiment [13] and in experiment [15] was “inactive” in each case.

Turning to `CCCSP(=S)(OCC)Oc1ccc(Cl)cc1Cl` (configuration not stated), the outcome in [1], in experiment [4] and in experiment [7] was inactive. Also, the Potency entry in [2], in experiment [3], in [5], in [6], in experiment [16] and in [10] was “inactive” throughout. Further, the Potency entry in experiment [11], in experiment [12], in experiment [13], in experiment [14] and in experiment [15] was “inactive” throughout.

Consider `c1coc(-c2nc3ccccc3[nH]2)c1`, for which the result in [1], in [4] and in experiment [7] was inactive. In addition, the Potency result in [2], in experiment [5], in experiment [16], in experiment [9], in [10] and in experiment [12] was “inactive” in each case. For the same compound, the Potency entry in experiment [14], in [17] and in experiment [15] was “inactive” each time. Further, the Potency in experiment [3] is 0.611 µM (active); in experiment [13], 7.7 µM (active).

With `CNNC`, the outcome in [1], in [4] and in [7] was inactive. In addition, the Potency entry in experiment [2], in [3], in experiment [5], in [6], in [16] and in [9] was “inactive” each time. In addition, the Potency entry in experiment [10], in experiment [11], in [12], in experiment [13] and in experiment [15] was “inactive” throughout.

Values taken from PubChem BioAssay (Tox21).
